Source: PubChem BioAssay AID1964107 (National Center for Advancing Translational Sciences (NCATS), 2024)
In all, about 31,000 compounds went through this assay and about 360 (1.2%) were called active. Roughly 8% stayed inconclusive and do not appear here. The sample holds actives, similar compounds and a random draw of the others, so the mix is not that of the screen. Unmarked numbers belong to inactive results. Calls come from the whole dose curve.

Biological target: Polyprotein P1234 (Chikungunya virus (strain S27-African prototype)) (UniProt Q8JUX6)
Sequence (Q8JUX6 whole entry, looked up): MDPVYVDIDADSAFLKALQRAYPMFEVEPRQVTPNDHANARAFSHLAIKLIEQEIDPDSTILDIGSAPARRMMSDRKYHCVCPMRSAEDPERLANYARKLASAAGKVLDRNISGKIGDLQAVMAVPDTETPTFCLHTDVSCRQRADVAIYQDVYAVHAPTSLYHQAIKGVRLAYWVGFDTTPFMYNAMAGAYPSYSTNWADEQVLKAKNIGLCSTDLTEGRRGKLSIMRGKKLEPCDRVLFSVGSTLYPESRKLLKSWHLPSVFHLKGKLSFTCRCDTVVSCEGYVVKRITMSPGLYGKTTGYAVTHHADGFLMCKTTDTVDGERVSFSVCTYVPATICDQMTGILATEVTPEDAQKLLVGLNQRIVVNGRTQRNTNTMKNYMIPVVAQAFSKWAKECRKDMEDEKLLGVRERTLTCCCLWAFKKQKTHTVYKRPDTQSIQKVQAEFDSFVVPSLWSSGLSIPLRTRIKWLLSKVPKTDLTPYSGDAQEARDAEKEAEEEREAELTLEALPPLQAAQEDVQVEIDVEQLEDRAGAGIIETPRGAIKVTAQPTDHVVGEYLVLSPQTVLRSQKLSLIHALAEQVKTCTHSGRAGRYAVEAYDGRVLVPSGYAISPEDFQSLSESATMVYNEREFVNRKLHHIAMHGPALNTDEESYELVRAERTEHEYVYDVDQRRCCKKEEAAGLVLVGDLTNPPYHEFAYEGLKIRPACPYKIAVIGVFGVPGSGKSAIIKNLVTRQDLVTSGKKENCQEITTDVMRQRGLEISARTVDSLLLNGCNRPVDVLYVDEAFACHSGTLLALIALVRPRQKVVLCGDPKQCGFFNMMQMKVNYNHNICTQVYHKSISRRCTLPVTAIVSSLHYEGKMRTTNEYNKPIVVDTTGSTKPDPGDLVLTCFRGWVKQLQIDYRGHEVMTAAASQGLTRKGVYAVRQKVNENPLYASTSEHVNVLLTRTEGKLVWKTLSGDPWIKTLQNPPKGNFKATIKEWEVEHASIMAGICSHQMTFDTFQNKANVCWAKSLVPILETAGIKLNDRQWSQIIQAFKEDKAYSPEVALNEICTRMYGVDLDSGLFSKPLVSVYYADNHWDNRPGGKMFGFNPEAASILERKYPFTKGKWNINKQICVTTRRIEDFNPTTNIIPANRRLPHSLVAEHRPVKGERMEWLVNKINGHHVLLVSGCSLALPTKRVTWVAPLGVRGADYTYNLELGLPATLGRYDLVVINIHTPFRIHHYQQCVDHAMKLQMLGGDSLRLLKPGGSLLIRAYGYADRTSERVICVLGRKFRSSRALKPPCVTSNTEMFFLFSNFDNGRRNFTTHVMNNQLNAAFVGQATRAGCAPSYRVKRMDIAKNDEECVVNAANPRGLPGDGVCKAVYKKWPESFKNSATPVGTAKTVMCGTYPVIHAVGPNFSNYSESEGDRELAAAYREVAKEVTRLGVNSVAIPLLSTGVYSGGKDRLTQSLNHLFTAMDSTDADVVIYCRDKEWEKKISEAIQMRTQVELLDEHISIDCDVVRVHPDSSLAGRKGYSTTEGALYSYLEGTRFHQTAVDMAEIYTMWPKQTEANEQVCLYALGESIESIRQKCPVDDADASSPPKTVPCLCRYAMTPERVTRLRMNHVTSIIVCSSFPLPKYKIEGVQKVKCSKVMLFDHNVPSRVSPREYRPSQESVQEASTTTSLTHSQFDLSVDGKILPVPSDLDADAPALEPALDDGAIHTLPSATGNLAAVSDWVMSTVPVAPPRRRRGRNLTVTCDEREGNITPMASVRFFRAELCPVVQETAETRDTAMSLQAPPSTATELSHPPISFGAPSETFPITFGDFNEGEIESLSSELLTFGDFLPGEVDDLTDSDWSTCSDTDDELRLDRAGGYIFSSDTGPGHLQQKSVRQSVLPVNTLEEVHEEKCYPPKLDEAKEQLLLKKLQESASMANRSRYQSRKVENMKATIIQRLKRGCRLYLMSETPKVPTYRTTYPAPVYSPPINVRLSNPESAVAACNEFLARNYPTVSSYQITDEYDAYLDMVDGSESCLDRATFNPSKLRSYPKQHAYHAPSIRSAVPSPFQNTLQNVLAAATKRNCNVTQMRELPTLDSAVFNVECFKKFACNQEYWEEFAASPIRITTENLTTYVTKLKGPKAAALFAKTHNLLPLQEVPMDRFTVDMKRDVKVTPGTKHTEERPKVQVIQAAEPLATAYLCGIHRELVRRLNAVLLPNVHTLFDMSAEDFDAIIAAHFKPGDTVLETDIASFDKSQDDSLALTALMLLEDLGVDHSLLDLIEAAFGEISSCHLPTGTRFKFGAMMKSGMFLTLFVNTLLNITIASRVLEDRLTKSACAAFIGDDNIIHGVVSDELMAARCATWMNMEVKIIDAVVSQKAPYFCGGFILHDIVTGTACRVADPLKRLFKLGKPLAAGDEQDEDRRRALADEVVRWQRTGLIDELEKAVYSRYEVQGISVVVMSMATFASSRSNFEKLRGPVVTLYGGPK
Experiment: Primary qHTS for inhibitors of NSP2Pro chikungunya virus (CHIKV); note: nearly all actives have a fitted effect of over 60% in size
Conditions: FRET peptide cleavage, fluorescence 1 h; series mostly up to 24.9 µM; activity change, negative = inhibition: at the top concentration
Text: PI: Natalia J. Martinez Ph.D. National Center for Advancing Translational Sciences (NCATS), National Institute of Health (NIH), Rockville, Maryland Chikungunya virus (CHIKV) is a mosquito-borne RNA virus that has emerged as one of the most important global arboviral threats in the last decade. Although the first CHIKV vaccine has recently been FDA approved for use in healthy adults at increased risk, to date, there are no available antiviral drugs for CHIKV infection. CHIKV nsP2 protease plays a crucial role in the processing of the viral polypeptide precursor to release enzymes required for viral replication, thus making it a promising drug target for antiviral discovery. Here, we established a high-throughput pipeline to identify small molecule inhibitors of nsP2 proteolytic activity. The pipeline is composed of a suite of 1,536-well in vitro assays to support quantitative high-throughput (qHTS) screening campaigns. Specifically, we developed a fluorescence resonance energy transfer (FRET)-based assay using a fluorogenic peptide substrate encompassing an endogenous cleavage site and purified recombinant protease domain (nsP2pro). Using this assay, we interrogated ~37,000 small molecules, including those in drug repurposing libraries as well as chemically diverse and medicinal chemistry-friendly compounds. Hits were selected for follow-up validation against full-length nsP2 and an additional peptide. FRET-based 1,536-well assays for papain, hepatitis C virus NS3-4A, and human furin proteases were implemented to characterize compound selectivity. […] Novel compounds were identified to be potential nsP2 inhibitors and molecular docking analyses were performed to explain the binding mode of selected hits. In vitro antiviral activity was evaluated for a subset of compounds using a high-throughput CHIKV infection assay. To our knowledge, the pipeline presented here is unprecedented for CHIKV antiviral discovery research.
PROTOCOL TABLE (as described by Inglese J, Shamu CE and Guy RK. 2007) SEQUENCE No. (e.g., 1, 2, 3, etc.); […] (e.g., Cells, Incubation, Reagent, etc.); VALUE; DESCRIPTION. 1; Control / Compound; 20 nL; Echo 655 acoustic dispenser, Greiner 1536-well solid bottom black plate. 2; Enzyme; 4 uL; BioRAPTR FRD liquid dispenser (Beckman Coulter). 3; Incubation; 15 min; room temperature. 4; Reagent; 4 uL; 2.5 uM Peptide 2 substrate. 5; Incubation; 1 hr; room temperature. 6; Detection; Fluorescence; WiewLux microplate reader (PerkinElmer), 525 nm excitation, 598/25 nm emission. NOTES (numbers refer to sequence numbers above). 1. Briefly, 20 nL DMSO, positive control ZnAc (20nM final concentration), and test compounds were transferred into a 1,536-well solid bottom black plate (789176-F, Greiner One) via Echo 655 acoustic dispenser (Beckman Coulter). For primary screens, compounds were tested at 7 concentrations, 1:3 dilution points ranging from 25 uM to 34 nM. Follow-up confirmatory screens were carried out at 11 concentrations, 1:3 dilution points from 25 uM to 0.42 nM. 2. Four uL nsP2pro enzyme mix (150 nM final concentration) in 10 mM Tris-HCl pH 8.0 with 0.01% Tween 20 assay buffer was dispensed into the plate using a BioRAPTR FRD liquid dispenser (Beckman Coulter). 3. The plate was incubated at room temperature (protected from light) for 15 min 4. Four microliter of peptide 2 substrate (2.5 uM final concentration) in assay buffer was added to the plate. 5. After 1 hour, plates were immediately read on a ViewLux high-throughput CCD imager (Exposure = 10 sec, Gain = High, Speed = Slow, Binning = 2X). The above assay was also incorporated in the NCATS HTS facility41, which allowed for robotic liquid and compound dispensing, microplate handling, and fluorescence reading.. REFERENCE: Inglese J, Shamu CE and Guy RK, Reporting data from high throughput screening of small molecule libraries, Nature Chemical Biology, 2007, 3(8): 438-441. doi.org/10.1038/nchembio0807-438.
% is set by controls: 0 for no effect and ±100 for the full control effect; potency is the fitted concentration of half-maximal effect.

SMILES | outcome | activity change, negative = inhibition | Potency
C=CS(=O)(=O)N1CCCN(c2cc(NCCC(=O)O)nc(-c3ccccn3)n2)CC1 | – | 166% (inactive) | –
C/C(=C\CC[C@@H](C)[C@H]1CC(O)[C@@]2(C)C3CC[C@H]4C(C)(C)[C@@H](OC5OCC(O)C(O)C5OC5OC(CO)C(O)C(O)C5O)CC[C@@]45C[C@@]35CC(O)[C@]12C)C(=O)O (stereo not given in full) | – | -6.9% [at 10 µM] (inactive) | –
COc1cc(C(CC(=O)NCCC(C)C)N2Cc3ccccc3C2=O)cc(OC)c1OC (stereo not given) | – | -20.7% (inactive) | –
CN(C)c1cccc(-c2cnc(Nc3cnccn3)c3c2CCO3)c1 | inactive [at 39.2 µM] | – | –
COc1ccc(-c2ccc3ncn(C4CC4)c(=O)c3n2)cn1 | – | -5.28% [at 39.2 µM] (inactive) | –
CC1CCC2(C)C(CC(O)C(O)C23CO3)C1(C)CCC1=CC(O)OC1=O (stereo not given) | – | -4.36% (inactive) | –
Cc1nc(C)c(-c2ccc3ncnc(NCc4ncc[nH]4)c3c2)s1 | inactive | – | –
O=C(O)c1ccc(CSc2nc3cccnc3n2Cc2cccc(F)c2)cc1 | – | -15.8% (inactive) | –
Cc1ccc(OCCn2c(CCNC(=O)c3ccccc3)nc3ccccc32)cc1 | – | -8.68% (inactive) | –
COc1cccc(-c2cn3c(n2)N(C(=O)c2cnccn2)CCC3)c1 | – | 5.42% (inactive) | –
CC(C)Nc1ncc(C(=O)NC2CCCN(CCc3ccccc3)C2)cn1 (stereo not given) | – | 4.22% (inactive) | –
Cc1cccc(Nc2nc(C)nc(N)c2S(=O)(=O)c2ccccc2)c1 | – | 5.91% (inactive) | –
CS(=O)(=O)c1ccc(OC[C@H]2C[C@@H](NC(=O)c3ccccc3)[C@H](O)[C@@H]2O)cc1 | inactive [at 39.2 µM] | – | –
COc1ccc(C2=Nn3c(nnc3-c3ccccc3OC)SC2)cc1OC1CCCC1 | inactive | – | –
CC(C)c1nccn1CCCNc1nc(-c2ccncc2)nc2c1cnn2C | – | -1.75% (inactive) | –
O=C(NCC(c1ccc2c(c1)OCO2)N1CCN(c2ccccc2)CC1)C(=O)Nc1ccccc1F (stereo not given) | – | -7.61% (inactive) | –
Clc1ccccc1CSc1nncn2c1cc1occc12 | – | -10.5% (inactive) | –
Cc1c(Cl)cccc1NC(=O)N1CCN(C(=O)c2nsc3ccccc23)CC1 | – | -22.7% (inactive) | –
COc1ccc(-c2ccccc2C(=O)NCC#N)nn1 | inactive [at 39.2 µM] | – | –
Cc1ccc(NC(=O)CSc2nc3c(c(=O)[nH]2)CN(Cc2ccc4c(c2)OCO4)CC3)cc1C | – | -21.7% (inactive) | –
Cc1nc(C(=O)N2CCn3nc(Cc4ccccc4)cc3C2)cs1 | inactive | – | –
CCOC(=O)c1c(S(=O)(=O)NCC(=O)Nc2ccc(Cl)c(C(F)(F)F)c2)c(C)n(C)c1C | – | -19.1% (inactive) | –
CC12CCC(O)CC1=CCC1C2CCC2(C)C(c3cccnc3)=CCC12 (stereo not given) | – | -16.8% [at 10 µM] (inactive) | –

SMILES | outcome | activity change, negative = inhibition | Potency
Cc1cc(C)cc(NC(=O)CSc2nc(=O)n(CCN3CCOCC3)c3c2CCC3)c1 | – | -16.5% (inactive) | –
CCOC(=O)C1CCCN(CC(=O)Nc2cc(C)c3c(=O)oc4ccccc4c3n2)C1 (stereo not given) | – | -8% (inactive) | –
Cc1ccsc1C(=O)C1CCCN(Cc2ccc(OC(C)C)c(CO)c2)C1 (stereo not given) | – | – | inactive
Cc1nn(Cc2ccccc2)c(C)c1[C@@H]1C=C[C@@H](NC(=O)NC(C)C)C1 | – | – | 14.1 µM (active)
CCOc1ccc(CCNC(=O)C2=C(C)C(=O)OC23CCC(C)CC3)cc1OCC (stereo not given) | – | -4.16% (inactive) | –
OCC1(CCCc2ccccc2)CCCNC1 (stereo not given) | inactive | – | –
C=CC(=O)c1ccc2ccccc2c1 | – | – | 9.88 µM (active)
COc1ccc(-c2nc(S(=O)(=O)c3ccccc3)c(N3CCCCC3)o2)cc1 | – | – | 11.2 µM (active)
COc1ccccc1OCCCn1c(-c2ccc(Cl)cc2)nc2ccccc2c1=O | – | -10.8% (inactive) | –
CCOc1ccc(CNC(=O)c2ccc3nc(CC)c(CC)nc3c2)cc1OC | – | -2.04% (inactive) | –
O=C(Nc1ncc(Cc2ccc(C(F)(F)F)cc2)s1)c1ccc(-c2ccc([N+](=O)[O-])cc2)o1 | – | -11.4% (inactive) | –
O=C(Cc1ccccc1)Nc1sc2c(c1C(=O)Nc1ccc(Br)cc1)CCC2 | – | 12.8% (inactive) | –
Cc1ccc(-c2ccccc2CN2CCN([S+](=O)([O-])c3cccc(C(F)(F)F)c3)CC2)cc1Cl | inactive | – | –
COC(=O)CC[C@@H](C)C1CCC2C3CCC4C[C@H](OC(C)=O)CCC4(C)C3C[C@H](O)C21C (stereo not given in full) | – | 6.27% (inactive) | –
CCOc1ccc(NC(=O)c2c(NC(=O)Cc3ccccc3)sc3c2CCC(C)C3)cc1 (stereo not given) | – | – | 3.38 µM (active)
COc1ccc(OC)c(NC(=O)C2CCCN(S(=O)(=O)c3ccc4c(c3)CCCC(=O)N4)C2)c1 (stereo not given) | – | -6.34% (inactive) | –
O=C(Cn1nc2c(cc1=O)CCCCC2)NC1CCN(C(=O)c2cc3ccccc3[nH]2)CC1 | – | 4.65% (inactive) | –
CCOc1ccc(N(CC)C(=O)C2CCN(S(=O)(=O)c3cccc4nonc34)CC2)cc1 | – | -21.2% (inactive) | –
CCC(=O)N1CCc2cc(S(=O)(=O)NC(Cc3ccccc3)C(=O)NCc3ccc(C)cc3)ccc21 (stereo not given) | – | -26.4% (inactive) | –
O=C(CSc1oc(-c2ccc(F)cc2)nc1S(=O)(=O)c1ccc(Br)cc1)NC1CCCCC1 | – | -29.8% (inactive) | –
COc1ccc(N2Cc3cccc(C(=O)O)c3C2=O)cc1OC | – | -3.96% (inactive) | –
O=C(Cn1c(=O)n(-c2ccc(F)cc2)c(=O)c2sccc21)Nc1cccc(C(F)(F)F)c1 | – | 8.21% (inactive) | –
